Reference: PubChem BioAssay (Tox21)
Several values for one entry are separate records, joined by “and”; a condition that tells them apart may be missing. Equal entries are not always repeated. Records with an inconclusive call do not appear. Entries that show only a call come without a potency. Activity calls are given as the source filed them. The call rests on the fitted dose curve; in most records, active means well fitted inhibition curve with a large enough effect in the repeat runs; inconclusive means weak or mixed curves; inactive means flat fitted curve, though single readings scatter.

Assay: qHTS assay to identify small molecule HDAC inhibitors (AID 1259364); further: nearly all actives have a fitted effect of over 45% in size; on activity change, negative = inhibition: top concentration of the series differs between compounds
Details: HCT-116 HDAC-Glo I/II luminescence, 2 h; series mostly up to 92.4 µM
From the text: U.S. Tox21 Program National Center for Advancing Translational Sciences [NCATS] NIH Chemical Genomics Center [NCGC] U.S. Environmental Protection Agency [EPA] National Institutes of Environmental Health Sciences [NIEHS] National Toxicology Program [NTP] U.S. Food and Drug Administration [FDA] Tox21 Assay Overview: Histone deacetylases (HDACs) are a group of epigenetic enzymes that regulate gene expression by histone deacetylation. HDACs are capable of introducing epigenetic modifications and such aberrations contribute to the onset and progression of several human diseases, thus making HDACs a popular therapeutic target. For identifying endogenous class I/II HDAC inhibitors a homogenous, luminogenic HDAC I/II cell based assay was used to measure the relative activity of class I and II HDACs from cells. Wild type HCT-116 cells were used to screen Tox21 libraries for identifying class I/II HDAC inhibitors.
Tox21 Assay Protocol Summary: HCT-116 cells were dispensed at 1,500 per well in 5uL of culture medium into white solid bottom 1536-well plates (Greiner Bio-One, Monroe, NC) using a Multidrop Combi (Thermo Scientific, Waltham, MA) dispenser. The assay plates were incubated at 37 C and 5% CO2 for an overnight, and then 23nL of compounds dissolved in DMSO and positive control were transferred using a Pintool station (Wako, San Diego, CA). The assay plates were incubated at 37C and 5% CO2 for 2hr. After compound treatment, 4uL of HDAC-Glo reagent (Promega Corporation, Madison, WI) was added to each well of the assay plates using Flying Reagent Dispenser (FRD, Aurora Discovery, San Diego, CA) and incubated the assay plates at room temperature for 30min. The luminescence signal was quantified using a ViewLux plate reader (Perkin Elmer, Shelton, CT).
Potency means the concentration at half of the fitted maximal effect.

Row | SMILES | Potency | activity change, negative = inhibition
1 | CCC(CC)(CC(=O)Nc1cccc(/C=C/c2nc(C3CCC3)cs2)c1)C(=O)O | inactive | 
2 | CCO[C@@H]1O[C@H](C(COCc2ccccc2)OCc2ccccc2)[C@H](OCc2ccccc2)[C@H]1O (stereo not given in full) | inactive | 
3 | COc1cccc(OC)c1C(=O)O | inactive | 
4 | C#Cc1ccc(-c2ccccc2F)cc1 | inactive | 
5 | CC1=CCC(=C(C)C)CC1 | inactive | 
6 | CCn1c2ccccc2c2cc([N+](=O)[O-])ccc21 | inactive | 
7 | O=C(O)CN(CCN(CC(=O)O)CC(=O)O)CC(=O)O |  | 2.84% [at 3.27 µM] (inactive)
8 | CCCc1ccc(OCC(=O)N2CCN(C(=O)COc3ccc(CCC)cc3OC)CC2)c(OC)c1 | inactive | 
9 | CCN(CCN)c1cccc(C)c1 | inactive | 
10 | Cc1ccc(C(=O)O)cc1 | inactive | 
11 | O=C(O)O |  | 2.76% [at 8.39 µM] (inactive)
12 | CC(=O)Oc1cc2c(s1)CCN(C(C(=O)C1CC1)c1ccccc1F)C2 (stereo not given) | inactive | 
13 | O=C(/C=C/c1ccccc1)OC/C=C/c1ccccc1 | inactive | 
14 | CCC(C)[O-].CCC(C)[O-].CCOC(=O)/C=C(/C)[O-].[Al+3] | inactive | 
15 | Cc1cc(C(C#N)c2ccc(Cl)cc2)c(Cl)cc1NC(=O)c1cc(I)cc(I)c1O (stereo not given) | inactive | 
16 | CN(C)Cc1ccccc1O | inactive | 
17 | CCCCCCCCCCCC(=O)OCC(C)OC(=O)CCCCC(=O)O (stereo not given) | inactive | 
18 | Cc1c(C)c([N+](=O)[O-])c(C(C)(C)C)c([N+](=O)[O-])c1C | inactive | 
19 | Nc1nc2c(ncn2COCCO)c(=O)[nH]1 | inactive | 
20 | O=C(O)CCN(C1(C(=O)NO)CCCC1)S(=O)(=O)c1ccc(Oc2ccc(F)cc2)cc1 | inactive | 

Row | SMILES | Potency | activity change, negative = inhibition
21 | C=CCn1c(=O)n(CC=C)c(=O)n(CC=C)c1=O | inactive | 
22 | CCCCNS(=O)(=O)c1ccc(C)cc1 | inactive | 
23 | CCCC(=O)OCOC(=O)C1=C(C)NC(C)=C(C(=O)OC)C1c1cccc(Cl)c1Cl (stereo not given) | inactive | 
24 | NC(=S)NC(N)=S | inactive | 
25 | COc1cccc2c1C(=O)c1c(O)c3c(c(O)c1C2=O)C[C@@](O)(C(C)=O)C[C@@H]3O[C@H]1C[C@H](N)[C@H](O)[C@H](C)O1 | inactive | 
26 | ClCCl | inactive | 
27 | CN(C)c1ccc(C(=C2C=CC(=[N+](C)C)C=C2)c2ccc(N(C)C)cc2)cc1 | 9.64 µM (active) and 8.63 µM (active) and 11.9 µM (active) | 
28 | COC(=O)c1ccccc1OC | inactive | 
29 | CCCCOC(=O)CO | inactive | 
30 | CCCCC(CC)CN1CN(CC(CC)CCCC)CC(C)(N)C1 (stereo not given) | inactive | 
31 | Cc1nc2n(c(=O)c1CCN1CCC(c3noc4cc(F)ccc34)CC1)CCCC2 | inactive | 
32 | CCOc1ccc2ccccc2c1C(=O)N[C@@H]1C(=O)N2[C@@H]1SC(C)(C)[C@@H]2C(=O)O | inactive | 
33 | CN(C)[C@@H](CCOc1cccc2ccccc12)c1ccccc1 | inactive | 
34 | CC[N+](CC)(CC)CCOC(=O)C(C1CCCC1)C1CCCC1 | inactive | 
35 | CC(CO)Oc1ccccc1 (stereo not given) | inactive | 
36 | CCC(CC)C(C)CCOC(C)=O (stereo not given) | inactive | 
37 | CCCC[P+](C)(CCCC)CCCC | inactive | 
38 | Cc1nc(-c2ccc(Cl)cc2)oc1COC(C)(C)C(=O)O | inactive | 
39 | C=CC(=O)Nc1cc2c(Nc3ccc(F)c(Cl)c3)ncnc2cc1OCCCN1CCOCC1 | inactive | 
40 | COc1ccc2c(c1)c(CC(=O)OC/C=C(\C)CC/C=C(\C)CCC=C(C)C)c(C)n2C(=O)c1ccc(Cl)cc1 | inactive | 
